Reference: PubChem BioAssay (Tox21)
Results filed as inconclusive are left out. Calls of active or inactive are those of the source. Unless noted, calls come from the whole dose curve; as a rule, active = well fitted curve in the direction sought with a large enough effect in the repeat runs; inconclusive = weak or mixed curves; inactive = no such curve, though single readings can be large; an effect the other way counts as inactive or inconclusive.

Columns and labels:
[1] = A CellTox Green Cytotoxicity Assay to monitor cytotoxicity in HEK293 cells - 32 hour (AID 1224881); note: nearly all actives have a fitted effect of over 40% in size; note: potency is the fitted concentration of half-maximal effect
In short: (§1)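 Fluorescence intensity, read at 0, 8, 16, 24, 32 and 40 h of compound treatment, reflected dye binding to DNA of dead HEK293 cells; compounds (23 nL, DMSO) were added 5 h after plating cells with reagent.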

[2] = A CellTox Green Cytotoxicity Assay to monitor cytotoxicity in HepG2 cells - 0 hour (AID 1224882); note: % is set by controls: 0 for no effect and ±100 for the full control effect; nearly all actives have a fitted effect of over 35% in size
In short: (§2)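 Using 1536-well format, dye-containing HepG2 suspension was seeded, allowed 5 h at 37 C/5% CO2, dosed by pintool with compounds, positive and negative controls, and imaged for fluorescence across 40 h.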

[3] = A CellTox Green Cytotoxicity Assay to monitor cytotoxicity in HepG2 cells - 32 hour (AID 1224883); note: nearly all actives have a fitted effect of over 50% in size; note: potency is the fitted concentration of half-maximal effect
In short: as §2

[4] = qHTS RealTime-Glo MT Cell Viability Assay in HepG2 cells - 16 hour (AID 1224885); note: nearly all actives have a fitted effect of over 50% in size; note: potency is the fitted concentration of half-maximal effect
In short: (§3)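 Tox21 10K library screened in qHTS format on HepG2 cells carrying RealTime-Glo reagents. Compounds were added after a 5 h preincubation, and the luminescent signal from continuous culture was measured repeatedly during 40 h treatment.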

[5] = qHTS RealTime-Glo MT Cell Viability Assay in HEK293 cells - 24 hour (AID 1224886); note: nearly all actives have a fitted effect of over 50% in size; note: potency is the fitted concentration of half-maximal effect
In short: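 Luminescence generated by NanoLuc from substrate produced by living HEK293 cells served as the viability signal. Each value reflects the reading at its stated time point during continuous 40 h compound exposure at 37 C.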

[6] = qHTS RealTime-Glo MT Cell Viability Assay in HEK293 cells - 8 hour (AID 1224887); note: nearly all actives have a fitted effect of over 50% in size; note: potency is the fitted concentration of half-maximal effect
In short: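 Viable HEK293 cells reduce a cell-permeant prosubstrate; the product diffuses out and is consumed by NanoLuc in the medium to give light. Compounds went in after a 5 h incubation and plates were read over the treatment course.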

[7] = A CellTox Green Cytotoxicity Assay to monitor cytotoxicity in HEK293 cells - 16 hour (AID 1224888); note: nearly all actives have a fitted effect of over 35% in size; note: potency is the fitted concentration of half-maximal effect; for activity change: % is set by controls: 0 for no effect and ±100 for the full control effect
In short: as §1

[8] = qHTS RealTime-Glo MT Cell Viability Assay in HepG2 cells - 0 hour (AID 1224889)
In short: as §3

[9] = A CellTox Green Cytotoxicity Assay to monitor cytotoxicity in HepG2 cells - 8 hour (AID 1224890); note: nearly all actives have a fitted effect of over 45% in size; note: potency is the fitted concentration of half-maximal effect
In short: as §2

[10] = qHTS assay to identify small molecule antagonists of the estrogen receptor alpha (ER-alpha) signaling pathway using the BG1 cell line in the presence of 0.1 nM 17-beta-estradiol - cell viability counter screen (AID 1259241); note: nearly all actives have a fitted effect of over 40% in size; note: potency is the fitted concentration of half-maximal effect
In short: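 Measures cytotoxicity alongside the ER-alpha antagonist readout: VM7Luc4E2 cells, charcoal-stripped serum, 0.1 nM 17beta-estradiol final, 22 hr compound incubation at 37C, CellTiter-Fluor fluorescence.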

[11] = qHTS assay to identify small molecule antagonists of the androgen receptor (AR) signaling pathway using the MDA cell line in the presence of 0.5 nM R1881 - cell viability counter screen (AID 1259242); note: nearly all actives have a fitted effect of over 45% in size; note: potency is the fitted concentration of half-maximal effect
In short: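 Viability of MDA-kb2 cells was multiplexed with the luciferase AR readout; after 16 hr with compounds and R1881 at 0.5 nM final, CellTiter-Fluor fluorescence was recorded.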

[12] = target: Estrogen receptor (Homo sapiens) (UniProt P03372); assay: qHTS assay to identify small molecule antagonists of the estrogen receptor alpha (ER-alpha) signaling pathway using the BG1 cell line in the presence of 0.1 nM 17-beta-estradiol (AID 1259244); note: nearly all actives have a fitted effect of over 50% in size; note: potency is the fitted concentration of half-maximal effect; for activity change, negative = inhibition: % is set by controls: 0 for no effect and ±100 for the full control effect
In short: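 Estradiol at 0.1 nM (final) stimulates the endogenous ER-alpha of VM7Luc4E2 cells carrying an ERE-driven luciferase; compounds are co-incubated 22 h at 37C and luciferase output quantified by luminescence.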

[13] = qHTS assay to identify small molecule phospholipidosis (PLD) inducers (AID 1259344; active = well fitted curve in the direction sought with a large enough effect; an effect the other way counts as inactive or inconclusive; note: % is set by controls: 0 for no effect and ±100 for the full control effect)
In short: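 HepG2 cells grown on collagen I take up LipidTOX Red while exposed to compound for 24 h; after fixation they are imaged at 20x and pit metrics are extracted.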

[14] = qHTS assay to identify small molecule HDAC inhibitors (AID 1259364);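 note: wild-type HCT-116 cells with endogenous class I/II HDAC activity; top concentration of the series differs between compounds; % is set by controls: 0 for no effect and ±100 for the full control effect; nearly all actives have a fitted effect of over 45% in size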
In short: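 Read-out: luminescence of HDAC-Glo I/II reagent, 30 min RT, reflecting class I/II deacetylase activity in whole HCT-116 cells pre-exposed 2 h to DMSO-dissolved compounds.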

[15] = qHTS assay to identify small molecule agonists of the sonic hedgehog signaling (Shh) pathway - cell viability counter screen (AID 1259366)
In short: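 After a 4hr attachment at 37C, NIH/3T3 cells bearing an integrated Gli1-driven luciferase reporter were dosed with compounds. Treatment lasted 24hr, with the final hour including CellTiter-Fluor for a fluorescence viability measurement.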

[16] = qHTS assay to identify small molecule antagonists of the sonic hedgehog signaling (Shh) pathway - cell viability counter screen (AID 1259367); note: nearly all actives have a fitted effect of over 55% in size; note: potency is the fitted concentration of half-maximal effect
In short: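 After a 4 hr settling period, 3T3 Gli1-Luc cells were treated with DMSO-dissolved chemicals and conditioned medium, kept 24 hr at 37C in 5% CO2, and assayed for viability by CellTiter-Fluor fluorescence following 1 hr reagent incubation.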

[17] = qHTS assay to identify small molecule agonists of the sonic hedgehog signaling (Shh) pathway (AID 1259368; calls by dose curve;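 note: NIH/3T3-derived 3T3Gli1-Luc cells carrying a stable Gli1-driven firefly luciferase reporter; series mostly up to about 92 µM; % is set by controls: 0 for no effect and ±100 for the full control effect; nearly all actives have a fitted effect of over 15% in size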)
In short: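 A Gli1 transcriptional response element controlled firefly luciferase in 3T3Gli1-Luc cells. Compounds and a positive control were added 4 hr after plating, and cells were incubated a further 24 hr at 37 C before luminescence detection.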

[18] = qHTS assay to identify small molecule HDAC inhibitors - cell viability counter screen (AID 1259365); note: nearly all actives have a fitted effect of over 50% in size; note: potency is the fitted concentration of half-maximal effect; for activity change, negative = cytotoxicity: series mostly up to about 92 µM; % is set by controls: 0 for no effect and ±100 for the full control effect
In short: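 Following a 2hr exposure of overnight-plated wild-type HCT-116 cells to DMSO-delivered compounds, CellTiter-Glo was added and luminescence recorded after 30min at room temperature.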

[19] = target: Androgen receptor (Homo sapiens) (UniProt P10275); assay: qHTS assay to identify small molecule antagonists of the androgen receptor (AR) signaling pathway using the MDA cell line in the presence of 0.5 nM R1881 (AID 1259243); note: nearly all actives have a fitted effect of over 50% in size; note: potency is the fitted concentration of half-maximal effect
In short: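 Reporter cells cultured without CO2 receive test chemicals, then 0.5 nM R1881 final; after 16 hr at 37C, ONE-Glo is added and light output recorded.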

Sequence of Estrogen receptor (Homo sapiens) (P03372 whole entry, looked up): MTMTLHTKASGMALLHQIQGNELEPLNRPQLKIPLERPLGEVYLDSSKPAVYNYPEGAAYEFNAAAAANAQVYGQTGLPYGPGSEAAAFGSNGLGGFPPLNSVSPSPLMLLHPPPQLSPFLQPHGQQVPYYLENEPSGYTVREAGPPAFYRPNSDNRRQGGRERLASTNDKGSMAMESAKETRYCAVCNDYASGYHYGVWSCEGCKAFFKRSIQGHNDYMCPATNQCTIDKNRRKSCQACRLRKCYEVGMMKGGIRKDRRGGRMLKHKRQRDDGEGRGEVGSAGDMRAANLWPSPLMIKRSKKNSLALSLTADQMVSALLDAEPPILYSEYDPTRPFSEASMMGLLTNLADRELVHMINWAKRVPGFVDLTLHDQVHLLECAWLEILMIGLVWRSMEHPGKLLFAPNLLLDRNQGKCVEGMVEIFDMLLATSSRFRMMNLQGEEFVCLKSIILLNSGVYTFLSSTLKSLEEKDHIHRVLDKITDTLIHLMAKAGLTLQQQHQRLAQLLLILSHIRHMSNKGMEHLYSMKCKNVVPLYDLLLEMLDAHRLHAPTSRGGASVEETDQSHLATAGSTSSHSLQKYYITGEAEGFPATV
Sequence of Androgen receptor (Homo sapiens) (P10275 whole entry, looked up): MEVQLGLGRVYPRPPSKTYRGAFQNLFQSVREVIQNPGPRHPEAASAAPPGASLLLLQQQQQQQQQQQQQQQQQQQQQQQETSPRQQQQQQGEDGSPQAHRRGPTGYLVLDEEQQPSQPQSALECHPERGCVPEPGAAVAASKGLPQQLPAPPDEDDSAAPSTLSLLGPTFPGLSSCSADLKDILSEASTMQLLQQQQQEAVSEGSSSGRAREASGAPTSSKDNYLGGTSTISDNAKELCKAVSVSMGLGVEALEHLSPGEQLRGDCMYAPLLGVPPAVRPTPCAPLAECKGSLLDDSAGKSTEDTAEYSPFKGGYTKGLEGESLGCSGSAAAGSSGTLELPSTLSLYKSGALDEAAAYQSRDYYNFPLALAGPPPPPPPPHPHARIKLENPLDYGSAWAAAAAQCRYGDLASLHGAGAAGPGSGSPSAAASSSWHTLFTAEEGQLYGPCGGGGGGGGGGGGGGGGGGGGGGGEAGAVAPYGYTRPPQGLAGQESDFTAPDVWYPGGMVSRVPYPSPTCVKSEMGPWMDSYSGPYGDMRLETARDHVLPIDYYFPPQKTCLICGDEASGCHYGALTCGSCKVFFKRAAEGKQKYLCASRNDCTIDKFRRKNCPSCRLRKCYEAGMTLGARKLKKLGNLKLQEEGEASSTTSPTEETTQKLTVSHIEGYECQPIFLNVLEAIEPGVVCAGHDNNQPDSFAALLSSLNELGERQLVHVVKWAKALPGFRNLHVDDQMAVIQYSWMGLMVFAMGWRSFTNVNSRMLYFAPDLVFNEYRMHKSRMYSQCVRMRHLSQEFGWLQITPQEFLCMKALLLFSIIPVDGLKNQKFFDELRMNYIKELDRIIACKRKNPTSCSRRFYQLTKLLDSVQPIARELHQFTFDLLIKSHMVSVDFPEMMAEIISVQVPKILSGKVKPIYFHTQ

OC1(c2ccc(Cl)c(C(F)(F)F)c2)CCN(CCCC(c2ccc(F)cc2)c2ccc(F)cc2)CC1
inactive: Potency [2] | Potency [8] | Potency [13] | Potency [14] | Potency [17]
active: Potency [1] 23.9 µM | Potency [3] 8.49 µM | Potency [4] 10.7 µM | Potency [5] 9.52 µM | Potency [6] 19 µM | Potency [7] 23.9 µM | Potency [9] 19 µM | Potency [10] 33.5 µM | Potency [11] 13.3 µM | Potency [12] 26.6 µM | Potency [15] 13.3 µM | Potency [16] 18.8 µM

CCOC(=O)O[C@H](C)OC(=O)c1ccc2c(c1)cc(C(=O)NC1CCN(C(C)C)CC1)n2Cc1cc(-c2ccc(Cl)s2)on1
active: Potency [1] 18.2 µM | Potency [3] 11.5 µM | Potency [4] 12.9 µM | Potency [5] 11.5 µM | Potency [6] 11.5 µM | Potency [7] 45.8 µM | Potency [9] 18.2 µM | Potency [10] 64.1 µM | Potency [11] 40.4 µM | Potency [18] 50.9 µM | Potency [15] 12.8 µM | Potency [16] 20.3 µM
inactive: Potency [2] | Potency [8] | Potency [14] | Potency [17]

C[n+]1cc2c3c(ccc2c2ccc4cc5c(cc4c21)OCO5)OCO3
inactive: cytotoxicity [2] -26.7% [at 15.8 µM] | activity change, negative = cytotoxicity [8] -1.39% [at 15.8 µM] | activity change, negative = inhibition [12] -84.3% [at 19 µM] | Potency [13] | activity change, negative = inhibition [14] -20.3% [at 19 µM] | activity change, negative = cytotoxicity [18] 25% [at 19 µM] | activity change [17] -5.86% [at 18.9 µM, active compounds read high]
active: Potency [1] 0.465 µM | Potency [3] 0.585 µM | Potency [4] 0.827 µM | Potency [6] 0.465 µM | Potency [7] 4.65 µM | Potency [9] 0.737 µM | Potency [10] 13 µM | Potency [19] 7.3 µM | Potency [15] 1.64 µM | Potency [16] 2.91 µM

CCCCCCCCCOC(=O)c1ccc(O)cc1
inactive: Potency [2] | Potency [8] | Potency [9] | Potency [11] | Potency [14] | Potency [18] | Potency [16] | Potency [17]
active: Potency [1] 38.3 µM | Potency [3] 48.3 µM | Potency [5] 38.3 µM | Potency [6] 38.3 µM | Potency [7] 38.3 µM | Potency [19] 42.7 µM | Potency [15] 60.3 µM

Oc1cc2ccccc2c2ccccc12
active: Potency [1] 17.4 µM | Potency [3] 11 µM | Potency [4] 11 µM | Potency [6] 3.47 µM | Potency [10] 21.7 µM | Potency [11] 19.3 µM | Potency [19] 10.9 µM | Potency [18] 24.3 µM | Potency [16] 6.86 µM
inactive: Potency [2] | Potency [7] | Potency [8] | Potency [9] | Potency [17]

CC(C)=CCOc1ccc(/C=C/C(=O)c2ccc(OCC=C(C)C)cc2OCC(=O)O)cc1
inactive: Potency [1] | Potency [2] | Potency [3] | Potency [4] | Potency [5] | Potency [6] | Potency [7] | Potency [8] | Potency [9] | Potency [10] | Potency [11] | Potency [19] | Potency [12] | Potency [13] | Potency [14] | Potency [18] | Potency [16] | Potency [17]
